Bioassay records from PubChem BioAssay.
This excerpt belongs to a sample that is enriched for hits.
Pf Dd2 inh: blocks in vitro growth of P. falciparum Dd2 | P. falciparum Dd2 growth, SYBR Green, 72 h | Potency, µM (series often up to 28.9 µM), usual class: inhibitors | actives 4.3% (n = 120,000); active = well fitted inhibition curve with a large enough effect; also: nearly all actives have a fitted effect of over 65% in size
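Readout: SYBR Green fluorescence, 485 nm excitation, 535 nm emission, after ~16 h lysis at 37C. Before that, Dd2-infected red cells (2.5% hematocrit) grew 72 h with compound, 29 uM top final concentration.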
Of the large screens only hits and unclear results are named; the others gave an inactive call.

Cc1ccc(N2CCN(S(=O)(=O)c3cc(Br)cc4c3N(C(=O)C3CC3)CC4)CC2C)cc1 (centres undefined)	none
COc1ccc(-c2nnc3n2CCN(C(C)=O)C3)cc1	none
O=C1COc2ccc(-c3cccnc3)nc2CN1Cc1ccc(C(F)(F)F)cc1	none
CCOC(=O)c1c(NC(=O)c2ccc(S(=O)(=O)N(CCOC)CCOC)cc2)sc2c1CC(C)(C)NC2(C)C	Pf Dd2 inh 10µM
COc1ccc(N2CC(C(=O)NCc3cccc(OC)c3)NC2=O)cc1 (centres undefined)	none
CCN1c2cc(C(=O)NCc3cccc(Cl)c3)ccc2C(=O)N2CCCCCC21 (centres undefined)	none
O=C(NCC1CC1)c1cn(C2CN(C(=O)Nc3ccc4c(c3)OCCO4)C2)nn1	none
Cc1ccc2c(c1)NC(=O)C(CC(=O)Nc1cc(Cl)ccc1C)O2 (centres undefined)	none
COc1cccc(CN2Cc3nc(-c4ccccc4)ccc3OCC2=O)c1	none
Cc1cc(NC(=O)C2CCN(C(=O)c3ncn4c3COC(c3ccc(F)cc3)C4)CC2)ccc1Cl (centres undefined)	none
O=C1Nc2ccccc2CN(C/C=C/c2ccccc2)C12CCNC2 (centres undefined)	Pf Dd2 inh 11µM
O=C1NC2(CN(Cc3ccsc3)C2)Oc2ccccc21	none
Cc1ccc(Nc2nc3ccc(C(=O)c4ccccc4)cc3n3c(C)nnc23)c(C)c1	none
NC(=O)CCn1cc(CN(CCO)Cc2ccccc2F)c2ccccc21	Pf Dd2 inh 2.24µM
NCc1ccccc1-c1ccc(OC(F)(F)F)cc1	Pf Dd2 inh 11.2µM
NC(=O)[C@H](Cc1cccs1)NC(=O)[C@@]1(O)C[C@@H](O)[C@H](O)[C@@H](NC(=O)c2ccc(F)c(Cl)c2)C1	none
Cc1ccc2nc(COCC(=O)N3CCC4(CCCN(C)C4=O)C3)[nH]c2c1 (centres undefined)	none
CCOC(=O)c1cnc2cc(C(F)(F)F)ccc2c1Nc1cc(C)ccc1OC	none
COc1ccc(N2CCC(N3CCC4(CC(=O)NC4=O)C3)CC2)cc1 (centres undefined)	none
CN(Cc1cccnc1)c1nc2c(c(=O)[nH]1)CCN(Cc1ccc(F)cc1)CC2	none
Cc1ccc2c(n1)N(C)[C@H](CO)CCN(CC1CCCCC1)C2	none
COCCNC(=O)c1ccc2c(c1)N(Cc1cc(C)ccc1C)C(=O)c1ccccc1S2=O (centres undefined)	none
OCC1(O)CCN(C2CCN(c3ccc4c(c3)OCO4)CC2)CC1	none
O=C(c1ccccc1F)N1CC2(C1)C(=O)Nc1ccccc12	none
Cc1ccc(C(CC(=O)N2CCc3ccccc3C2)c2cn(C)c3ccccc23)cc1 (centres undefined)	none
CCCCN(Cc1cccnc1)C(=O)c1cnc(-c2ccc(C)cc2)[nH]c1=O	none
Cc1ccc(F)c(S(=O)(=O)N2CCC3(CC2)C(C(=O)O)CC(=O)N3C)c1 (centres undefined)	none
Cc1ccc(Nc2ccc3c(n2)CN(C)C(=O)CO3)c(C)c1	none
COc1ccc(-c2nnc(C[C@@H]3C[C@@H](C(C)C)[C@H](CN(C)CCc4ccccn4)C=C3C)o2)cc1	Pf Dd2 inh 11.2µM
C[C@@H]1CN(C(=O)c2nc3sccn3c2CN(C)Cc2ccc3nonc3c2)C[C@H](C)O1	none
COc1ccc(C2(C(=O)NCc3cc(F)cc(F)c3)CCOCC2)cc1	none
CCCCCn1c(-c2cccc(C)c2)nc2ccccc21	none
Cc1cc(C[C@@H]2COC[C@@H]2NC(=O)c2cccc(Cn3nc(C)cc3C)c2)on1	none
CCOCc1nc(C2CCCN(C(=O)c3ccc(OCC)cc3)C2)no1 (centres undefined)	none
COc1ccc(CN2CCc3nc(N4CCN(c5ccc(F)cc5)CC4)ncc3C2)c(OC)c1OC	Pf Dd2 inh 11µM
CC(C)OC(=O)c1cccnc1SCC(=O)Nc1ccc(C(F)(F)F)cc1Cl	Pf Dd2 inh 3.2µM
O=c1[nH]nc2n1CCN(C1CCOCC1)CC2	none
O=C(c1ccccc1)N1CC2(CCCCN2Cc2cccnc2)Cc2ccccc21 (centres undefined)	Pf Dd2 inh 10µM
COc1ccc(-c2cn3c(n2)sc2cc(C(=O)Nc4cc(OC)cc(OC)c4)ccc23)cc1	none
Cc1ccc(-c2noc([C@@H]3CCCN3C(=O)Cc3ccccc3Cl)n2)cc1	none
COc1ccc(OC)c(C2Nc3c(C)cc(C)cc3-c3cc(C)nn32)c1 (centres undefined)	Pf Dd2 inh 0.251µM
Cc1noc(-c2ccn3c(CNC(=O)c4cccc(Cl)c4)nnc3c2)n1	none
Cc1nn(CCC#N)c(C)c1[C@@H]1C=C[C@@H](NC(=O)NC(C)C)C1	none
CCCc1noc(-c2cn(C3CCN(C(=O)c4ccc(C)c(F)c4)CC3)nn2)n1	none
COc1ccc(-c2nc3cc(C)ccc3cc2CN2CCN(C)C(=O)C2)cc1OC	Pf Dd2 inh 7.94µM
Cc1cccc(OCC2(CNC(=O)NC(C)C)C[C@@H](O)[C@@H](O)C2)n1 (some centres undefined)	none
COc1cccc(C(=O)N2CCC(N3C[C@H](O)C[C@H]3C(=O)N3CCc4ccccc43)CC2)c1	Pf Dd2 inh 2.51µM
